Screens deposited in PubChem BioAssay by National Center for Advancing Translational Sciences (NCATS).
PLK1 PBD inh = qHTS for Inhibitors of PLK1-PDB (polo-like kinase 1 - polo-box domain): Primary Screen | Serine/threonine-protein kinase PLK1 (Homo sapiens), P53350 | Plk1 PBD binding of FITC phosphopeptide, fluorescence polarization | Potency, µM, for the others: max response, negative = inhibition, actives largely listed as inhibitors | actives 2.8% (n = 360,000) | AID 720504, 2013; also: series mostly up to about 57 µM; nearly all actives have a fitted effect of over 65% in size
VDR inh = Inhibitors of the vitamin D receptor (VDR): qHTS; VDR-SRC2-3 peptide fluorescence polarization, 2 h; actives 0.93% (n = 400,000); AID 504847, 2011; Potency, µM, for the others: max response, negative = inhibition, usual class: inhibitors; Vitamin D3 receptor (Homo sapiens), P11473
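The screen uses fluorescence polarization to detect compounds that interfere with recruitment of the SRC2-3 coactivator peptide to VDR; plates are read after 2 h at room temperature.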
DT40 TDP1 no CPT = qHTS for Inhibitors of human tyrosyl-DNA phosphodiesterase 1 (TDP1): qHTS in cells in absence of CPT; DT40 Tdp1-/- hTDP1 cells, no CPT, ATP luminescence, 48 h; Potency, µM (top dose mostly 46.2 µM), inactives show at the highest dose activity change, negative = growth inhibition, most hits filed as inhibitors; actives 15% (n = 420,000); also: nearly all actives have a fitted effect of over 55% in size
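Camptothecin absent (DMSO only). Human TDP1-complemented DT40 knockout cells, 400 cells/well, 37 °C for minimum 48 hr; ATP measured via CellTiter-Glo, 30 min dark incubation, luminescence.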
TDP1 cell CPT = qHTS for Inhibitors of human tyrosyl-DNA phosphodiesterase 1 (TDP1): qHTS in cells in presence of CPT; chicken DT40 Tdp1-/-;hTDP1 cells + 20 nM CPT, ATP luminescence, 48 h; actives 12% (n = 420,000); Potency, µM (titrated, usually from 46.2 µM), without a hit: top-dose activity change, negative = growth inhibition, usual class: inhibitors; also: nearly all actives have a fitted effect of over 55% in size
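Chicken DT40 Tdp1-/- cells complemented with human TDP1, 400 cells/well, exposed to compounds plus 20 nM camptothecin for at least 48 h at 37 C; viability read as ATP content by CellTiter-Glo luminescence.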
TDP1 inh = qHTS Assay for Inhibitors of Tyrosyl-DNA Phosphodiesterase (TDP1). Potency, µM (highest dose often 130 µM), without a hit: top-dose activity change, negative = inhibition, actives largely listed as inhibitors. recombinant TDP1, AlphaScreen DNA substrate cleavage. Tyrosyl-DNA phosphodiesterase 1 (Homo sapiens), Q9NUW8. actives 0.28% (n = 350,000); also: nearly all actives have a fitted effect of over 40% in size
Target sequence (Q9NUW8 whole entry, looked up): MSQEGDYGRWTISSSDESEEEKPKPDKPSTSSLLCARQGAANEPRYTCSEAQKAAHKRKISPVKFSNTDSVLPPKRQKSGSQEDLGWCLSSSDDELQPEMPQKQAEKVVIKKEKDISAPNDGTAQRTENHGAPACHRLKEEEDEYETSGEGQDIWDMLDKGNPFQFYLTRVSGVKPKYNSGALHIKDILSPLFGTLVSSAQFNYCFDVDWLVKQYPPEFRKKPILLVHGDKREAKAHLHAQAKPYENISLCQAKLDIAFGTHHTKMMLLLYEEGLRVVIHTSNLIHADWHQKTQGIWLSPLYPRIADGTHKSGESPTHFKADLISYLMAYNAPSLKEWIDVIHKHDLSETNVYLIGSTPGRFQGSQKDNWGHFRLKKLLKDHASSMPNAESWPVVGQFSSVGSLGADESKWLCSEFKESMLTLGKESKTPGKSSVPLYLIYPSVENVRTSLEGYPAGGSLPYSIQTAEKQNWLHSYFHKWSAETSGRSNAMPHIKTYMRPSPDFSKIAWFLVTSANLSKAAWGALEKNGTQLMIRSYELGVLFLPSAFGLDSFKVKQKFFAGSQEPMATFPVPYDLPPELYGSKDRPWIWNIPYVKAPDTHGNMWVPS
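Enzyme-compound mixtures sat 15 min at room temperature, followed by a 5 min reaction with 15 nM final substrate and 10 min with AlphaScreen beads. Recombinant human Tdp1 was used at 1 nM final.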
KAT2A inh = qHTS Assay for Inhibitors of GCN5L2 | Histone acetyltransferase KAT2A (Homo sapiens), Q92830 | AID 504327, 2011 | actives 0.21% (n = 390,000) | Potency, µM (titrated, usually from 58.9 µM), for the others: at the top dose activity change, negative = inhibition, usual class: inhibitors | GCN5L2 HAT assay, ThioGlo1 CoA-SH fluorescence
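qHTS, 1536-well. 20nM enzyme, pH 7.5 HEPES/EDTA/Tween-20 buffer; 15 min compound preinc., RT. Start: 75uM H3(1-25), 70uM AcCoA, 50uM ThioGlo1. Read Ex340/Em540 at t=0 (autofluorescence flag) and t=20 min.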
An asterisk follows results filed as active; ! = not confirmed by another sample; [ ] = dose if it differs, or a comment. Only some compounds are listed: those with a hit (about 18% of all), similar ones and a draw of the others. Calls follow the shape of the dose curve; as a rule, active = well fitted curve in the direction sought with a large enough effect; inconclusive = small, poorly fitted or top-dose-only effect, or another doubt; inactive = no such curve, though single readings can be large; an effect the other way counts as inactive or inconclusive. % is scaled to controls: 0 for no effect and ±100 for the full control effect; potency is read from the fitted curve at half-maximal effect.

`C=CC[C@@H](CC(=O)N[C@H](CO)Cc1ccccc1)C(=O)N[C@H](COC(=O)[C@@H](CC=C)Cc1ccc(F)cc1)Cc1ccccc1` gave PLK1 PBD inh -6.2%, VDR inh 13.5%, DT40 TDP1 no CPT 14.6µM*, TDP1 cell CPT 23.1µM*, TDP1 inh -0.3% and KAT2A inh 2.3%.
For Fc1ccc(/C=N/NC(=S)Nc2ccc(Cl)cc2)cc1F the results were PLK1 PBD inh -3.8%, VDR inh -10.1%, DT40 TDP1 no CPT 23.1µM*, TDP1 cell CPT inconclusive, TDP1 inh 2.7% and KAT2A inh -4.0%.
Screening Cc1ccc2[nH]c(=O)c(CN(Cc3ccco3)Cc3nnnn3Cc3ccccc3)cc2c1 returned VDR inh inconclusive, DT40 TDP1 no CPT 15.8µM*, TDP1 cell CPT inconclusive and TDP1 inh 4.4%.
Screening Cn1cccc1C(=O)NC(=O)COC(=O)c1cc(Cl)ccc1[N+](=O)[O-] returned PLK1 PBD inh 3.9%, VDR inh -12.3%, DT40 TDP1 no CPT 0.7%, TDP1 cell CPT 6.8%, TDP1 inh 2.6% and KAT2A inh 0.5%.
Screening C[C@H](C[C@H](O)[C@H]1OC1(C)C)C1=C2C[C@H](O)C3[C@@]4(C)CCC(=O)C(C)(C)C4CC[C@]3(C)[C@@]2(C)CC1 (stereo not given in full) returned PLK1 PBD inh 5.9%, VDR inh -11.9%, DT40 TDP1 no CPT 14.6µM*, TDP1 cell CPT 7.31µM*, TDP1 inh 0.1% and KAT2A inh -7.6%.
For Cc1ccc(S(=O)(=O)N(CCCN2CCCC2=O)Cc2cc3c(C)ccc(C)c3[nH]c2=O)cc1 the results were PLK1 PBD inh -1.3%, VDR inh -12.9%, DT40 TDP1 no CPT 23.1µM*, TDP1 cell CPT 18.4µM*, TDP1 inh 9.6% and KAT2A inh -13.6%.
`Cc1cncc(N2CCN(c3ccccn3)CC2)n1` gave PLK1 PBD inh -0.8%, DT40 TDP1 no CPT -19.1% and TDP1 cell CPT -10.5%.
CCOC(=O)[C@@H]1[C@H]2COc3ccc(Br)cc3[C@H]2N2C(=O)N(c3ccc(C)cc3)C(=O)[C@]12C was read as PLK1 PBD inh -25.3%, VDR inh -20.9%, DT40 TDP1 no CPT inconclusive, TDP1 cell CPT inconclusive and KAT2A inh -4.1%.
For CCOC(=O)/C(=C(/C)N)C1CC(=O)NC1=O (stereo not given) the results were PLK1 PBD inh 1.7%, DT40 TDP1 no CPT -1.2% and TDP1 cell CPT 9.3%.
`CCc1ccccc1NC(=O)CN(Cc1ccccc1)S(=O)(=O)c1ccc2nc(C)sc2c1` gave VDR inh 10.0%, DT40 TDP1 no CPT inconclusive, TDP1 cell CPT inconclusive, TDP1 inh -0.6% and KAT2A inh -14.2%.
`Cc1ccc(Cl)cc1NC(=O)c1oc2c(c1C)-c1[nH]ncc1CC2` gave VDR inh 5.2%, DT40 TDP1 no CPT inconclusive, TDP1 cell CPT inconclusive, TDP1 inh 5.7% and KAT2A inh -12.3%.
Screening COc1ccc(NC(=S)Nc2ccc(OC)cc2OC)c(OC)c1 returned PLK1 PBD inh 26.7µM*, VDR inh -12.3%, DT40 TDP1 no CPT inconclusive, TDP1 cell CPT -21.7%, TDP1 inh 8.5% and KAT2A inh 1.1%.
CCOC(=O)C1=C(C)NC(C)=C(C(=O)OC)C1c1cccc([N+](=O)[O-])c1 (stereo not given) was read as PLK1 PBD inh -4.4%, VDR inh inconclusive, DT40 TDP1 no CPT 15µM*!, TDP1 cell CPT 11.9µM*!, TDP1 inh 2.7% and KAT2A inh -29.6%.
Screening CCOC(=O)C1CCN(S(=O)(=O)c2ccc(Cl)s2)CC1 returned PLK1 PBD inh -13.5%, VDR inh -3.4%, DT40 TDP1 no CPT -13.1%, TDP1 cell CPT -12.7%, TDP1 inh 3.6% and KAT2A inh -1.0%.
Screening Cc1oc(-c2ccc(C(=O)N(C)Cc3ccccc3)cc2)nc1CN1CCc2ccccc21 returned VDR inh 12.1%, TDP1 inh 8.9% and KAT2A inh -9.6%.
`CCOC(=O)[C@H]1[C@H]2COc3ccc(C)cc3[C@@H]2N2C(=O)c3cc(Cl)ccc3NC(=O)[C@@]12C` gave PLK1 PBD inh 4.6%, VDR inh 4.0%, DT40 TDP1 no CPT inconclusive, TDP1 cell CPT inconclusive, TDP1 inh 0.4% and KAT2A inh -5.0%.
`C[C@@H]1CN([C@H](C)CO)S(=O)(=O)c2ccc(C#Cc3ccccc3F)cc2O[C@@H]1CN(C)C(=O)Cc1ccccc1` gave PLK1 PBD inh inconclusive, DT40 TDP1 no CPT 13µM* and TDP1 cell CPT 14.6µM*.
Screening Nc1nc(N)nc(-c2cc(O)ccc2O)n1 returned PLK1 PBD inh -5.6%, VDR inh 18.8%, DT40 TDP1 no CPT 5.8µM*, TDP1 cell CPT 8.2µM*, TDP1 inh -0.8% and KAT2A inh 0.8%.
For Nc1ccc2nc(-c3cccc(-c4nc5ccc(N)cc5[nH]4)c3)[nH]c2c1 the results were PLK1 PBD inh -24.9%, VDR inh inconclusive, DT40 TDP1 no CPT inconclusive, TDP1 cell CPT 5.0% and KAT2A inh 2.4%.
ON/C=N/C(=S)Nc1ncc(C(F)(F)F)cc1Cl was read as PLK1 PBD inh -5.3%, VDR inh -3.6%, DT40 TDP1 no CPT 11.6µM*, TDP1 cell CPT 14.6µM*, TDP1 inh 11.0% and KAT2A inh -10.9%.
COc1cc(OC)cc(C(=O)NCCC(c2ccccc2)c2ccccc2)c1 was read as PLK1 PBD inh -16.3%, VDR inh -13.4%, DT40 TDP1 no CPT inconclusive, TDP1 cell CPT inconclusive and KAT2A inh -10.2%.
Screening c1ccc(CCNc2ccccn2)nc1 returned PLK1 PBD inh -3.5%, VDR inh 0.5%, DT40 TDP1 no CPT 2.2% and TDP1 cell CPT -0.4%.
`COc1ccc(C(=O)Nc2ccc(-c3nc4ncccc4o3)cc2C)cc1Br` gave VDR inh 5.7%, DT40 TDP1 no CPT inconclusive, TDP1 cell CPT 10.3µM*, TDP1 inh 1.1% and KAT2A inh -1.2%.
Screening COc1ccc(-c2ccccc2)cc1NC(=O)c1cccs1 returned PLK1 PBD inh -5.6%, VDR inh 12.7%, DT40 TDP1 no CPT inconclusive, TDP1 cell CPT 0.6% and KAT2A inh -7.3%.
